Screening results: PubChem BioAssay, ICCB-Longwood Screening Facility, Harvard Medical School
Shown are actives, neighbours in structure and some others; about 1.4% of the full set was active somewhere.
Mtb MenB inh – Mtb MenB enzyme inhibition | 100,000 compounds, 0.43% hits | P9WNP5 | AID 540299 | MenB enzyme assay, absorbance read-out | inhibition, % (concentration not given with the values); in the data active means inhibition above about 21%, passing the limit was not always enough
AID504770 – growth inhibitors of E. coli YBA685 in a screen for V. cholerae RctB (chromosome II replication) inhibitors; 130,000 compounds, 0.27% hits; z-score (no concentration beside the values); E. coli YBA685 rctB-dependent plasmid, OD600 growth, 3 h; hits give low values; in the data active means z-score below about -2, passing the limit was not always enough
Mtb MbtI inh – inhibitors of Mycobacterium tuberculosis siderophore enzyme MbtI. P9WFX0. purified MbtI enzyme, fluorescence intensity read-out. inhibition, % (concentration not given with the values). 100,000 compounds, 0.89% hits. AID 493033; in the data active means inhibition mostly above about 56%, no sharp cut-off; inactive means mostly below about 77%
Target sequence (P9WFX0 whole entry, looked up): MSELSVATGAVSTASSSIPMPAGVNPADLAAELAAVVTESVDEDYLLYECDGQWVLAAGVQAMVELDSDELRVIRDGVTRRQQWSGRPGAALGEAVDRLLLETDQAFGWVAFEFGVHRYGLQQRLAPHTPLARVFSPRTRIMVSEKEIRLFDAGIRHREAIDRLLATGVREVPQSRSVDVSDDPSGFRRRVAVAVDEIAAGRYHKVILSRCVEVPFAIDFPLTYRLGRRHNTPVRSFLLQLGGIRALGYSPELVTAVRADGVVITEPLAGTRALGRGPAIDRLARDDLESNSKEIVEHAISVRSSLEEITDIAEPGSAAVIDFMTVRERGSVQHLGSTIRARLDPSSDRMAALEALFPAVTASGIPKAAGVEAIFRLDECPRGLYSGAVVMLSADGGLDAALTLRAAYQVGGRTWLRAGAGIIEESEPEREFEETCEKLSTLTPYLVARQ
PV pol inh – poliovirus RNA polymerase inhibition; P03300; poliovirus polymerase elongation, fluorescence polarization; hits give low values; % elongation, % (compound at 16.7 µg/mL); 150,000 compounds, 0.66% hits; in the data active means % elongation below about 90%
Active calls of the source: *; i = inactive; . = no result shown.

SMILES	Mtb MenB inh	AID504770	Mtb MbtI inh	PV pol inh
Cc1cc(C)c2cc3c(cc2n1)CCN3CC(O)CO (stereo not given)	.	-2.5	-22	.
O=C(NC(=S)c1ccccc1)C1CC1	-38	-0.45	74*	91
C/C(=N\NC(=O)CSc1ncccn1)c1ccc(C)cc1	16	-0.4	1	100
Cc1ccc(-c2csc(Nc3ccc(C(=O)O)cc3)n2)c(C)c1	-20	0.3	.	90*
Cc1cc(C)n(C(=O)c2ccoc2C)n1	36*	-0.55	-1	100
COC(=O)c1c(NC(=O)CCCOc2cccc(C)c2)sc2c1C(C(=O)OC)CC2 (stereo not given)	.	.	.	81*
O=C(N=C=S)c1ccc2ccccc2c1	-67	-1.1	i	75*
N#C/C(=C\c1ccco1)C(=O)Nc1ccccc1	-78	-0.15	4	104
O=c1[nH]cnc2c1cnn2-c1ccc(C(F)(F)F)cn1	.	-1.1	41	99
Cc1ccc(N(C(=O)c2ccccc2C)S(=O)(=O)c2ccc(Cl)cc2)cc1	-42	1.2	4	103
COC(=O)c1ccc(C(=S)NCC(OC)OC)cc1	-61	0.1	87*	79*
O=C1NC(=S)C(=C2CCCC2)S1	-27	0.55	77*	89
O=C(c1c(F)cccc1F)N1CCN(c2ccc3nnc(-c4ccccc4)n3n2)CC1	.	0.05	.	.
COc1ccc(C(=O)NCCn2cc(SCC(=O)Nc3ccccc3)c3ccccc32)cc1	-18	-2.5*	-5	102
N/C(=N\O)C12CC3CC(CC(C3)C1)C2	-7	-0.45	3	99
Cc1ccc(S(=O)(=O)/N=C2\C=C(Sc3ncn[nH]3)C(=O)c3ccccc32)cc1	-58	1.5	86*	102
CN(C)c1ccc(C2N(C(=O)C(F)(F)F)CCN2S(=O)(=O)c2ccccc2)cc1 (stereo not given)	-11	0.4	1	101
O=C(CCCc1ccccc1)Nc1scc2c(=O)oc3ccccc3c12	8	1.3	.	79*
CCOC(=O)c1c(C)oc2nc(C)nc(N3CCc4cc(OC)c(OC)cc4C3C)c12 (stereo not given)	-17	0.05	-12	101
CSc1ncc2c(n1)-c1ccccc1N(Cc1ccccc1)S2(=O)=O	.	.	.	-15*
CC(C)CNc1nc(-c2ccccc2)cs1	-50	-0.8	91*	102
CC(Sc1nnc(-c2ccco2)n1C(C)C1CC2CCC1C2)C(N)=O (stereo not given)	-32	1.6	-7	101
O=C1CSc2sc(=S)sc2S1	-121	-0.8	47	88*
CN(C)c1cccc(N(C)C)c1CNC(=O)NC(=O)c1c(Cl)cccc1Cl	-15	0.25	8	100
COCCn1cnc2c1c(=O)n(CC(=O)c1cc(C)n(-c3ccccc3)c1C)c(=O)n2CC(C)C	-27	1.6	1	96
SMILES	Mtb MenB inh	AID504770	Mtb MbtI inh	PV pol inh
O=C(CCC(=O)c1ccc(F)cc1)c1ccc(F)cc1	3	-0.25	-13	105
O=C1NC(=O)/C(=C\c2ccccc2)S1	.	0.3	.	.
CC(=O)N1c2ccc(S(=O)(=O)NC(C(=O)NCc3ccccc3)C(C)C)cc2CC1C (stereo not given)	-14	0.3	-3	103
CCOC(=O)C1(c2cccn2C)Sc2ccccc2NC1=O (stereo not given)	-10	-0.05	10	109
COc1cc(C2CC(=O)N3CN(Cc4ccccc4)CSC3=C2C#N)cc(Br)c1O (stereo not given)	-13	0.3	53	101
COC(=O)c1c(NC(=O)COc2ccc(C(C)C)cc2)sc2c1CCCC2	.	.	.	104
CCC(C(=O)Nc1cc(C)ccc1C)n1nc(C)n2c(cc3cc(C)ccc32)c1=O (stereo not given)	7	-0.3	17	99
O=C(O)CCC(=O)Nc1cccc2ccccc12	.	-0.95	.	.
Cn1c(=O)c2ncnnc2n(C)c1=O	-22	-2.3*	-3	63*
COCCn1c(C)cc(/C=N/n2c(Cc3cccc4ccccc34)n[nH]c2=S)c1C	-31	1	73*	93
Cc1cc(NC(=O)COC(=O)Cn2ccc(=O)[nH]c2=O)no1	.	0.5	.	.
O=C(CN1CCCC1)Nc1cc(C(F)(F)F)cc(C(F)(F)F)c1	.	-0.1	.	.
CSc1cccc(NC(=O)C2CCCN2S(=O)(=O)c2ccccc2)c1 (stereo not given)	-5	-0.85	-3	103
CCO/C(C)=N\Oc1cc(=O)oc2ccccc12	-15	-0.45	-12	100
COc1cc2ncnc(NC(C)c3ccccc3)c2cc1OC (stereo not given)	-13	-0.5	-26	102
CCN1CCN(C(c2cccnc2)c2ccc3cccnc3c2O)CC1 (stereo not given)	-45	1.2	89*	87*
COc1ccc(NC(=O)c2sc(=S)n3c2[nH]c(=O)c2ccccc23)cc1	-48	0.85	94*	102
O=C(CSc1nnc(-c2ccoc2)c(-c2ccoc2)n1)c1ccc(N2CCCC2=O)cc1	25	0.15	21	97
CCCN(CCC)c1ccc(/C=N/NC(=O)OCC)cc1	-92	2.2	-273	100
CN(C)C(=S)SSC(=S)N(C)C	8	-0.85	87*	101
C=CCN(CC=C)C(=O)C[n+]1cccc(C(N)=O)c1	-26	0.2	6	101
CCN1CCN(CCCNC(=O)c2cc3c(=O)n(C)c4ccccc4c3s2)CC1	.	.	.	74*
CSc1ccccc1N1C(=O)C=CC1=O	-5	-2.5*	101*	102
O=C(c1ccc2c(c1)N(Cc1ccccc1)C(=O)c1ccccc1S2=O)N1CCOCC1 (stereo not given)	-3	0.45	0	100
Cc1cccc(OC(C)C(=O)OCC(=O)c2cc3ccccc3o2)c1 (stereo not given)	-30	0.15	-11	106
SMILES	Mtb MenB inh	AID504770	Mtb MbtI inh	PV pol inh
CCOC(=O)/C=C1\SC(C)C(=O)N1CC(=O)c1ccc(Br)cc1 (stereo not given)	0	0.25	0	100
N#CCN(CC#N)C(=O)c1ccc(C(=O)N(CC#N)CC#N)cc1	8	-0.2	7	102
O=c1ccsn1Cc1ccccc1	-116	-9.2*	93*	97
CC(=O)Oc1c(Br)cc2oc(=O)sc2c1Br	-65	0.5	91*	99
COCCNC(=S)N1c2ccccc2CC1C (stereo not given)	-33	-1.2	64*	84*
O=C(NCc1ccc(C(F)(F)F)cc1)c1ccc(Cl)cc1Cl	-7	-0.1	-3	103
CC(C)(C)CC(C)(C)NC(=O)Nc1cccc(Cl)c1	-43	0.65	-7	100
O=C1OCCN1/N=C/c1ccc([N+](=O)[O-])o1	2	-4.3*	8	98
O=C1C=CC(=O)N1c1cc(C(F)(F)F)ccc1Cl	.	1.2	98*	101
S=C(SCc1ncon1)N1CCOCC1	-5	-0.75	92*	96
COC(=O)c1sc(=S)n(-c2cccc(Cl)c2)c1N	-24	-0.85	94*	95
CCCc1ccc(OC(C)C(=O)Nc2sc3c(c2C(=O)OC)CCCCC3)cc1 (stereo not given)	.	.	.	86*
O=c1sc2c(n1-c1ccccc1)SCC1COc3ccccc3C21 (stereo not given)	-17	0.6	21	95
Cc1ccc(S(=O)(=O)N2CCCN(C)CC2)cc1	.	-3.9*	-9	101
Cc1ccc(NC(=O)c2cc3c(Cl)nc4ccc(C)cc4c3s2)c(Cl)c1	.	.	.	63*
O=C(Cn1[nH]c(=O)c2ccccc2c1=O)N1CCSC1=NCc1ccccc1	2	-0.1	-19	90*
CC1=CS/C(=C(/C#N)c2nnc(N3CCOCC3)n2-c2ccccc2)N1c1ccc(OC(F)F)cc1	-7	-0.25	4	105
Cc1ccc(COc2ncnc3cc(Cl)ccc23)cc1	.	-0.8	.	.
COC(=O)COc1ccc(S(=O)(=O)N2CCC(C)CC2)cc1	-60	-0.05	-10	101
